Pol iota inh: qHTS for Inhibitors of Polymerase Iota | Pol iota fluorescent replication assay, 10 min | 1% of 390,000 active | AID 588590, 2011 | Potency, µM (top dose mostly 115 µM), without a hit: top-dose activity, negative = inhibition, actives largely listed as inhibitors
Target sequence (Q9UNA4 whole entry, looked up): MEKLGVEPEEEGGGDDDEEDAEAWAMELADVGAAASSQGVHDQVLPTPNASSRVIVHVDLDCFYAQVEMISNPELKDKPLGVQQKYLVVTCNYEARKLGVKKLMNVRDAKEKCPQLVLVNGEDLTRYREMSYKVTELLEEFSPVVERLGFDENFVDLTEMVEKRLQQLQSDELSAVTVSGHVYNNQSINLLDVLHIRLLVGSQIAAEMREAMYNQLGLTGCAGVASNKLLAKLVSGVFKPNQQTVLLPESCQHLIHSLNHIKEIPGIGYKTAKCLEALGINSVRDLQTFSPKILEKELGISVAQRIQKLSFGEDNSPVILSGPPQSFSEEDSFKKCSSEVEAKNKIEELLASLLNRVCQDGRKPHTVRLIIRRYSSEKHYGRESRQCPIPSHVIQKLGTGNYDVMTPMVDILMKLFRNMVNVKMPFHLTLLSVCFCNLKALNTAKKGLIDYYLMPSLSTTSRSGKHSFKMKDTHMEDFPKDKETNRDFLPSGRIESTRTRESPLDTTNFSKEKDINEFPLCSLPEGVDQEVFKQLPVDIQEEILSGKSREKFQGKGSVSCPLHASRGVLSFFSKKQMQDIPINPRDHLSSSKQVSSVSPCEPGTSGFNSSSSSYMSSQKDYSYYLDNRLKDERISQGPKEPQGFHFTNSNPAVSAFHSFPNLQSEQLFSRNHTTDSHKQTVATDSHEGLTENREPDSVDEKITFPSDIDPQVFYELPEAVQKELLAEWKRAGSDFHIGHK
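Fluorescent replication assay read twice, at 0 min and 10 min after adding 50 nM (final) substrate. Enzyme (10 nM) and compounds were first incubated 15 min at room temperature; enzyme-free buffer wells were negative controls.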
POLB inh: qHTS Assay for Inhibitors of DNA Polymerase Beta; P06746; 1.3% of 340,000 active; AID 485314, 2010; Pol beta primer extension/strand displacement, fluorescence kinetic; Potency, µM (titrated, usually from 114 µM), for inactives: at the highest dose activity change, negative = inhibition, actives largely listed as inhibitors; further: on the % scale 0 is the no-effect control and ±100 the full control effect
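Human Pol beta at 10 nM; strand-displacement substrate 50 nM final. Compound exposure 15 min at room temperature before start, reaction 10 min at room temperature.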
FEN1 inhibitor: qHTS Assay for the Inhibitors of Human Flap endonuclease 1 (FEN1). P39748. AID 588795, 2011. Recombinant FEN1 flap cleavage, fluorescence, 15 min. Potency, µM (doses to about 114 µM), without a hit: at the top dose activity change, negative = inhibition, usual class: inhibitors. 0.35% of 390,000 active; further: on the % scale 0 is the no-effect control and ±100 the full control effect; nearly all actives have a fitted effect of over 65% in size
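Potency values derive from four-parameter Hill fits of normalized qHTS data. The reaction used 10 nM FEN1 preincubated 15 min at room temperature with compound, then 50 nM DNA substrate, read at 0 and 15 min.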
WRN helicase inh: qHTS for Inhibitors of WRN Helicase. Bifunctional 3'-5' exonuclease/ATP-dependent helicase WRN (Homo sapiens), Q14191. WRN helicase unwinding, fluorescent forked duplex, kinetic. Potency, µM (series often up to 114 µM), for inactives: at the highest dose activity change, negative = inhibition, actives largely listed as inhibitors. 0.46% of 360,000 active; further: on the % scale 0 is the no-effect control and ±100 the full control effect; nearly all actives have a fitted effect of over 55% in size
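Enzyme (20 nM final) and test compound sit together 15 min at room temperature before substrate addition. Substrate is a single-forked duplex oligonucleotide (100 nM) labelled with fluorophore and quencher, with 2 mM ATP; helicase unwinding raises red fluorescence, read kinetically.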
Pol eta inh: qHTS for Inhibitors of Polymerase Eta; DNA polymerase eta (Homo sapiens), Q9Y253; recombinant Pol eta, fluorescent DNA replication assay; Potency, µM (series often up to 114 µM), for the others: at the top dose activity change, negative = inhibition, hits mostly inhibitors; 1.2% of 390,000 active; AID 588591, 2011; further: on the % scale 0 is the no-effect control and ±100 the full control effect
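Pol eta (10 nM) was preincubated with compounds for 15 min at room temperature, after which fluorescent replication substrate (50 nM final) was added to start the reaction. Fluorescence was read kinetically at 0 and 10 min.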
POLK inh: qHTS for Inhibitors of Polymerase Kappa | purified Pol kappa, fluorescent DNA synthesis assay, 10 min | AID 588579, 2011 | DNA polymerase kappa (Homo sapiens), Q9UBT6 | 0.53% of 400,000 active | Potency, µM (series often up to 107 µM), inactives show at the top dose activity, negative = inhibition, usual class: inhibitors; further: on the % scale 0 is the no-effect control and ±100 the full control effect
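Here, compound and 10 nM enzyme are combined for 15 min at room temperature; adding 50 nM substrate (final) starts DNA synthesis, tracked by fluorescence at 0 and 10 min against buffer-only wells.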
An asterisk follows results filed as active; ? = inconclusive; . = no result given; ! = not active in a repeat; [ ] = remark or other dose. Shown are actives, neighbours in structure and some others; about 2.4% of the full set was active somewhere. The call rests on the fitted dose curve; in most records, active means well fitted curve in the direction sought with a large enough effect; inconclusive means small, poorly fitted or top-dose-only effect, or another doubt; inactive means no such curve, though single readings can be large; an effect the other way counts as inactive or inconclusive. Potency means the concentration at half of the fitted maximal effect.

SMILES	Pol iota inh	POLB inh	FEN1 inhibitor	WRN helicase inh	Pol eta inh	POLK inh
Cc1cccc(C(=O)OCC(=O)NCc2ccco2)c1	79µM*	.	-16%	6%[11.6 µM]	16µM*	?
O=C(COC(=O)c1ccc(Br)o1)NCc1ccco1	50µM*	.	-10%	?	10µM*	?
O=C(c1cc2cc([N+](=O)[O-])ccc2oc1=O)n1cccn1	?	32µM*	10%	-32%[57.1 µM]	32µM*	79µM*
C#CCOCCOCCOCCNc1nc(N2CCN(C(=O)CCCCCCCCCCNC(=O)[C@H]([C@@H](C)CC)n3cc(CCCCCN)nn3)CC2)nc(N2CCN(C(=O)CCCCCCCCCCNC(=O)[C@H](CCCCN)n3cc(CCCC(=O)O)nn3)CC2)n1	7%	.	?	0%	-27%	17%
COc1cccc(NC(=O)Cn2nnc(C(=O)Nc3ccccc3)c2N)c1	0%	8%	3%	-4%	-5%	-13%
O=C(CSc1ccccc1)Nc1ccc(C(=O)Nc2ccc(O)cc2)cc1	-19%	79µM*	-12%	-7%	-3%	-10%
Cc1oc2cc(O)ccc2c(=O)c1Oc1ccccc1	-11%	6%	0%	71µM*	-19%	-3%
COc1cc(C(=O)ONC(=O)c2ccc(OC(F)F)cc2)cc(OC)c1OC	?	32µM*	-19%	-11%[11.6 µM]	79µM*	-24%
O=C1OC2(c3ccccc31)c1cc(I)c(O)c(I)c1Oc1c2cc(I)c(O)c1I	.	.	.	.	.	27µM*
CC1=CC(=O)CC2C1(C)CCC(C)C2(C)CCC(C)CC(=O)O (stereo not drawn)	89µM*	45µM*	-5%	-4%[11.6 µM]	79µM*	-28%
COC(=O)/C=C/c1ccc2c(c1)S(=O)(=O)N(Cc1ccc(OC)cc1)[C@H]2CC(=O)OC	39%	.	14%	8%	-18%	8%
O=C(COCc1cc(-c2ccc(F)cc2)on1)Nc1cc(F)ccc1F	20%	-6%	1%	.	-18%	-5%[60.1 µM]
COc1cc2oc(=O)ccc2cc1O	.	.	.	.	.	14%[60.1 µM]
Cc1ccc(OCC(=O)NCc2ccco2)cc1C	10%	0%	3%	1%[57.1 µM]	?	-25%
COC1=C/C(=C/c2c(N)n3c(nc2=O)sc2cc(S(C)(=O)=O)ccc23)C=CC1=O	?	-1%	-24%	-2%[11.6 µM]	28µM*	-32%
CS(=O)(=O)C1=NSC2=NC(=O)/C(=C\c3ccc(OC(=O)c4ccco4)c(Br)c3)C(=N)N21	?	?	?	?	50µM*	-29%
CCCCOc1cc(NCc2ccccc2)c2ncn(C(C)C)c2c1	?	.	-20%	-4%	-19%	-23%
O=C(NCC(c1ccco1)S(=O)(=O)c1cccs1)c1ccc(C(F)(F)F)cc1 (stereo not drawn)	2%	-10%	9%	.	-29%	2%[60.1 µM]
COC(=O)c1ccccc1NC(=O)c1cc2ncc(Br)cn2n1	?	45µM*	-10%	-35%	7.1µM*	-20%
Cc1ccc(CNC(=O)/C=C/c2ccc(Br)o2)cc1	108%	-14%	-3%	0%	-7%	-15%
Nc1nccc(/C=C/c2c(F)cccc2Cl)n1	69%	1%	11%	-24%[57.1 µM]	-15%	-1%
COc1cc(OC)c(NC(=O)CN2CCCN(Cc3ccccc3C)S2(=O)=O)cc1Cl	-1%	78%	-1%	.	-18%	1%[60.1 µM]
Clc1nc(NCC2CCCO2)c2[nH]cnc2n1 (stereo not drawn)	14%	.	11%	.	.	-1%
Cc1ccc(C(C)C)c(OCCSc2nc(-c3cccs3)nc3cc(=O)[nH]n23)c1	-26%	?	-35%	.	?	-20%
Cc1c(C(=O)O)cccc1-c1ccc(/C=C2/NC(=O)N(c3ccccc3)C2=O)o1	?	18µM*	3%	-19%	22µM*	?
SMILES	Pol iota inh	POLB inh	FEN1 inhibitor	WRN helicase inh	Pol eta inh	POLK inh
O=C(N/N=C/c1ccncc1)c1ccc(NC(=O)c2cccc(Cl)c2)cc1	?	8.9µM*	-13%	-35%	?	?
CCOC(=O)c1cc(-c2ccccc2)n(-c2cccc(C(=O)Nc3ccc(OC)cc3)c2)c1C	-8%	7%	-2%	.	-15%	-8%[60.1 µM]
Cc1sc2nc3c4ccccc4c(NCc4ccco4)nn3c(=O)c2c1C	-1%	11µM*	-21%	?	?	-19%
COc1ccc(Cn2c(C(=O)O)c(CNCCc3cccs3)c3ccc(C)cc32)cc1	22%	30%	-17%	.	-20%	7%
COc1ccc(C2=Nn3c(nnc3-c3ccccc3Cl)SC2)cc1OCC1CC1	30%	.	4%	.	-23%	40µM*
O=C(CN(c1ccccc1)S(=O)(=O)c1ccccc1)NCCSCc1ccco1	?	56µM*	-19%	-12%[11.6 µM]	?	79µM*
CCOC(=O)C1=C(Cc2ccc(OC)cc2)C(=O)c2ccccc2C1=O	?	0%	?	50µM*	?	-13%
COc1cc(OC)cc(C(=O)Nc2nnc(NC(=S)Nc3ccccc3)s2)c1	5%	-3%	-13%	?	?	79µM*
COc1ccc(C(=O)Nc2nnc(S(=O)(=O)N(C)c3ccc(C)cc3)s2)cc1	10%	0%	0%	.	-7%	1%
COc1cc2cc(CNc3ccccc3)c(=O)n(CC(=O)Nc3cc(C)cc(C)c3)c2cc1OC	46%	-20%	11%	.	?	1%
O=C(c1ccco1)[C@@H]1[C@@H]2C(=O)N(c3ccccc3)C(=O)[C@@H]2C2c3ccccc3C=CN21 (stereo partly drawn)	13µM*	36%	-18%	-14%	?	-13%
O=S(=O)(c1ccc(Br)cc1)c1nc(-c2ccco2)oc1SCc1ccccc1Cl	79µM*	13%	0%	.	-1%	?
N#CC1=C2SCN(c3ccc(F)cc3)CN2C(=O)CC1c1cccc(F)c1 (stereo not drawn)	-16%	4%	-26%	-2%	8%	-12%
O=C1NN(c2ccc(F)c(Cl)c2)C(=O)/C1=C\c1cccc(OC(=O)c2cccs2)c1	?	?	-16%	50µM*	20µM*	?
COc1ccc(C(=O)COC(=O)CNC(=O)C2CCCCC2)c(OC)c1	?	22µM*	7%	-8%	?	-25%
COc1ccc2c(c1)Cc1sc(NC(=O)c3cccs3)nc1-2	33%	2%	5%	0%	?	-24%
